ChEMBL document CHEMBL3433997, “St. Jude Leishmania screening dataset” (2016)

Experiments:
Type in all cases: functional
[1] = target: Solute carrier family 2, facilitated glucose transporter member 1 (Homo sapiens) (UniProt P11166); experiment: ST_JUDE_LEISH: Cytotoxicity at 2uM final concentration against transgenic Leishmania Mexicana promastigotes LmGLUT1 that are glucose transport deficient and complemented with the human glucose transporter GLUT1. Activity is measured by DNA content using SYBR green in vitro
Solute carrier family 2, facilitated glucose transporter member 1 (Homo sapiens), sequence (P11166 whole entry): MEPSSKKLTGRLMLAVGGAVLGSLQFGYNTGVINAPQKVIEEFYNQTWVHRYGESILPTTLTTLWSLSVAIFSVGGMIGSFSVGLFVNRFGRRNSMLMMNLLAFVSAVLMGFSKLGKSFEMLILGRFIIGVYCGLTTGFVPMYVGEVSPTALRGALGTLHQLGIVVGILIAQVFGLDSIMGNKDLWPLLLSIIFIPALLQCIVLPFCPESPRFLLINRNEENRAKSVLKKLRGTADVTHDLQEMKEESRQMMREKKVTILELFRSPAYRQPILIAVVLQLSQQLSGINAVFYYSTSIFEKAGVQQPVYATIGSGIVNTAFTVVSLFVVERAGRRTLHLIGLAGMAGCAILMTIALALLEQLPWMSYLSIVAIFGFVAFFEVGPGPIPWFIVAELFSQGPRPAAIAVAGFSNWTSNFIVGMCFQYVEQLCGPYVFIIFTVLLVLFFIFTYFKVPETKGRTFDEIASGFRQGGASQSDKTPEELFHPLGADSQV

[2] = target: Hexose transporter 1 (Plasmodium falciparum) (UniProt O97467); experiment: ST_JUDE_LEISH: Cytotoxicity at 2uM final concentration against transgenic Leishmania Mexicana promastigotes LmPfHT that are glucose transport deficient and complemented with the Plasmodium falciparum hexose transporter. Activity is measured by DNA content using SYBR green in vitro
[3] = target: Glucose transporter (Leishmania mexicana) (UniProt O61059); experiment: ST_JUDE_LEISH: Cytotoxicity at 2uM final concentration against transgenic Leishmania Mexicana promastigotes LmGT2 that are glucose transport deficient and complemented with the L. Mexicana glucose transporter 2. Activity is measured by DNA content using SYBR green in vitro

Row | Structure (SMILES) | inhibition [1] | inhibition [2] | inhibition [3]
1 | Cc1nc(C)c(-c2ccc(Cl)cc2)c(O)c1I | 4.26% | 2.05% | 2.3%
2 | O=C(/C=C/c1ccc(Cl)c(Cl)c1)NCCCCCN1CCCC(c2c[nH]c3ccccc23)C1 (stereo not given) | 5.68% | 5.33% | 5.49%
3 | Oc1ccc2[nH]c(-c3cccc(F)c3)nc2c1CN1CCC(N2CCCC2)CC1 | 3.47% | 3.65% | 4.9%
4 | COc1ccc(C2CC(=O)C3=C(C2)NC(C)=C(C(=O)OC(C)C)C3c2cccc(O)c2)cc1OC (stereo not given) | 4.15% | 1.12% | 1.71%
5 | COc1ccc(CCn2c(=N)c(C(=O)NCc3cccnc3)cc3c(=O)n4ccccc4nc32)cc1 | 11.7% | 10.9% | 7.6%
6 | COc1ccc(Nc2nccc(-c3cccc(NC(=O)c4cc5cc(F)ccc5[nH]4)c3)n2)cc1 | 3.61% | 0.11% | -1.2%
7 | COc1cccc(Cc2cnc3nc(N)nc(N)c3c2C)c1 | 2.99% | 1.68% | 3.44%
8 | CCCCN(C)CC#Cc1ccc2[nH]c(C)c(Cl)c(=O)c2c1 | 3.48% | 3.22% | 2.37%
9 | CC(=O)Nc1[nH]c(-c2ccccc2)nc1C(N)=O | -1.96% | -0.89% | -1.65%
10 | CC(=O)CC(=O)N1CCN(c2ccccc2)CC1 | -0.36% | -0.81% | -0.35%
11 | CN(C)CCOc1ccc(NC(=O)Nc2ccnc3c(Br)cccc23)cc1Cl | 0.71% | 0.76% | -0.85%
12 | COc1ccc2nc3cc(Cl)ccc3c(Nc3ccc(O)c(CN4CC5CCC(CC5)C4)c3)c2c1 | 4.99% | 4.24% | 3.82%
13 | C=C1C(C(=O)OCC)=CN(CC)c2cc(O[C@@H]3CCN(C(=O)OC(C)(C)C)C3)ccc21 | 6.89% | 5.44% | 6.99%
14 | CCCN(CC)CCOC(=O)c1ccccc1 | 8.35% | 7.44% | 9.33%
15 | NC(=O)c1ccsc1NC(=O)CNC(c1ccccc1)c1ccc(Cl)cc1 (stereo not given) | 6.13% | 2.82% | 1.74%
16 | O=C(Nc1ccc(OC2CCN(Cc3ccc(F)cc3)C2)c(Cl)c1)c1ccc(F)cc1 (stereo not given) | -0.04% | -0.69% | -1.62%
17 | COc1ccc(NC(=O)c2ccc3[nH]c(-c4ccc(Cl)cc4)cc3c2)cc1OCCN(C)C | 2.93% | 1.88% | 0.79%
18 | Cc1cccc2nc(-c3ccc(-c4cccc(CNCCCN5CCCC5=O)c4)cc3)[nH]c12 | 7.98% | 9.6% | 8.02%
19 | CN(C)CCCOc1ccc(CN2CC[C@H](NC(=O)c3ccc(Cl)c(Cl)c3)C2)cc1Cl | 13.3% | 10.7% | 8.69%
20 | COc1ccc(-c2nc(NC(=O)CS(=O)(=O)c3ccc(C)cc3)sc2C)cc1 | 8.39% | 6.4% | 0.17%
21 | Oc1ccc(CCNCCCCCCNCCc2ccc(Cl)cc2)c(Cl)c1O | -2.47% | -4.06% | -1.17%
22 | COc1cc2c(cc1OC)CN(c1cc(N)c3cc(OC)c(OC)cc3n1)CC2 | 1.34% | 0.25% | -1.39%
23 | Cc1ccc(C(CC(=O)Nc2nccs2)c2ccc(OC(C)C)cc2)cc1 (stereo not given) | -1.83% | 0.63% | -1.31%
24 | O=C(/C=C/c1ccc(Cl)cc1)NCCCCCN1CCCN(C(=O)Nc2ccc(Cl)c(C(F)(F)F)c2)CC1 | 1.83% | 2.68% | 2.81%
25 | Cc1cc(N(C)C)nc(Nc2ccc(NC(=O)c3ccccc3Cl)cc2)n1 | -1.66% | 5.72% | -4.81%

Row | Structure (SMILES) | inhibition [1] | inhibition [2] | inhibition [3]
26 | CCCNCc1ccc(-c2ccc(CN(CCOC)C(=O)c3ccco3)cc2)nc1 | 0.5% | 0.17% | 2.77%
27 | CCN1CCN(c2cc(C)c3cc(NC(=O)c4ccc([N+](=O)[O-])c(C)c4)ccc3n2)CC1 | 3.68% | 5.06% | 7.26%
28 | O=C(c1cc(-c2ccccc2)n[nH]1)N1CCN(S(=O)(=O)c2ccc(Cl)s2)CC1 | 4.06% | 1.3% | 2.66%
29 | O=C(/C=C/c1ccc(Cl)c(Cl)c1)N1CCC(CN2CCC(c3nc4ccccc4n3CCCO)CC2)CC1 | 4.72% | 4.22% | 5.85%
30 | COc1ccc(C2NCCc3c2[nH]c2ccccc32)cc1CN1CCN(c2ccc(F)cc2)CC1 (stereo not given) | 3.17% | 0.27% | 0.15%
31 | N=C(N)Nc1nc(-c2cc(NC(=O)C(F)(F)F)cc([N+](=O)[O-])c2)cs1 | 0.23% | 0.51% | 1%
32 | CN1CCN(CC(=O)Nc2cccc(-c3ccc(-c4nc5cc(C(F)(F)F)ccc5[nH]4)s3)c2)CC1 | 1.78% | 2.7% | 4.37%
33 | O=C(c1ccc(-c2cccc(-c3nc4cc(F)ccc4[nH]3)c2)cc1)N1CCCCC1CN1CCC(O)C1 (stereo not given) | 4.71% | 4.55% | 3.96%
34 | CCCC[C@@H](C(=O)NCc1ccccc1C(F)(F)F)N1C(=O)CCC1C(=O)Nc1ccc([N+](=O)[O-])cc1 (stereo not given in full) | 1.1% | 2.37% | 2.75%
35 | CC(C)(C)OC(=O)NCc1ccc(Nc2nnc(-c3cccc(C(=O)NCc4cc(C(F)(F)F)cc(C(F)(F)F)c4)c3)o2)cc1 | 7.94% | 7.58% | 5.41%
36 | Cc1ccc(CNC(=O)c2cnc(N3CCN(c4ccncc4)CC3)c(Cl)c2)cc1 | 4.68% | 6.64% | 3.12%
37 | CCCCCCCCS(=O)(=O)NCCCC1CCN(CCCCCNC(=O)C=Cc2ccc(Cl)c(Cl)c2)CC1 | 2.57% | -0.32% | 2.95%
38 | CCCCCCN1CCC(CNCc2cccc([N+](=O)[O-])c2)CC1 | 5.28% | 9.36% | 5.95%
39 | NC1CCN(Cc2cccc(-c3cccc(-c4nc5ccccc5[nH]4)c3)c2)C1 (stereo not given) | 2.17% | 3.31% | 1.15%
40 | CC(C)NCc1ccc(-c2ccc(NC(=O)c3cccc(C#N)c3)cc2)cc1 | 1.38% | 1.38% | -1%
41 | CN(C)c1cccc2c1nc(-c1ccco1)n2CCNCc1ccccc1 | -0.08% | 1.58% | -0.13%
42 | CC(C)NCC(=O)Nc1cccc(C(=O)Nc2cccc(C(F)(F)F)c2)c1 | 4.13% | 2.76% | -1.8%
43 | CCCCCCCN1CCC(CCNc2ccnc3ccc(OC)cc23)CC1 | 0.51% | 2.47% | 0.79%
44 | Cc1ccc(/C=C2/SC(=Nc3ccccc3)NC2=O)c(C)c1 | 13.2% | 12.1% | 7.9%
45 | COc1ccc(-c2ccc(NC(=O)c3ccc(C#N)cc3)cc2)cc1CN(C)CCO | 2.76% | 0.56% | 1.59%
46 | Cc1cc(N(C)C)nc(Nc2ccc(NC(=O)CCc3ccccc3)cc2)n1 | 3.05% | 6.42% | 2.1%
47 | NC1(C(=O)O)Cc2ccc(Cl)cc2C1 (stereo not given) | 5.91% | 2.95% | 3.62%
48 | CC1(C)S(=O)(=O)CC(O)CS1(=O)=O | 3.87% | 3.02% | 2.49%
49 | COc1ccc(N2CCN(CCCCNC(=O)c3ccc(NC(=O)c4ccc(Cl)cc4)cc3)CC2)c(C)c1 | 10.4% | 8.02% | 9.07%
50 | Cc1ccc(CN2CCCN(Cc3ccc(C(=O)Nc4ccc(Cl)cc4)cc3)CC2)s1 | 2.49% | 2.74% | 0.05%

Row | Structure (SMILES) | inhibition [1] | inhibition [2] | inhibition [3]
51 | Fc1ccc2[nH]c(-c3ccc(-c4cccc(CN5CCCCC5)c4)cc3)nc2c1 | 1.59% | 1.72% | 1.72%
52 | O=C(Cc1c[nH]cn1)Nc1ccc(-c2ccc(-c3nc4cc(F)ccc4[nH]3)cc2)cc1 | 1.05% | 0.28% | -0.48%
53 | C=CCNC(=O)C(C)c1ccc2cc(OC)ccc2c1 (stereo not given) | 0.71% | 0.77% | -0.06%
54 | Cc1cccc2nc(-c3ccc(-c4ccc(NC(=O)NCc5ccc(F)cc5)cc4)cc3)[nH]c12 | 0.56% | 0.89% | 0.63%
55 | COc1ccc2nccc([C@@H](O)CN3CCC(NC(=O)c4cccc(-c5cc(C)no5)c4)CC3)c2c1 | 1.35% | 0.14% | 0.08%
56 | CC(C)c1cc2c(cc1O)C(Cc1ccccc1Cl)N(C)CC2 (stereo not given) | 2.73% | -0.25% | 0.89%
57 | CCCCCC(C)NC[C@@H](O)[C@H](Cc1ccccc1)NC(=O)c1cc(NCC)cc(N2CCCCS2(=O)=O)c1 (stereo not given in full) | -0.71% | 1.3% | 0.36%
58 | O=C(Nc1cccc(CN2CCCN(Cc3cccc(F)c3)CC2)c1)c1ccc(Cl)c(Cl)c1 | 4.11% | 2.83% | 6.5%
59 | CC(C)Cn1cc2c(ccc3nc(N)nc(N)c32)n1 | 1.25% | 0.94% | 0.32%
60 | CCCCCn1c(Sc2ccc(C#N)c([N+](=O)[O-])c2)nnc1-c1ccccc1 | 8.41% | 9.62% | 4.33%
61 | CCOc1cc(O)c(-c2nc(N)ncc2-c2ccc3c(c2)OCCO3)cc1CC | 9.25% | 11% | 4.66%
62 | CNC(=O)c1c(NC(=O)c2cccs2)sc2c1CCCC2 | 1.2% | 1.4% | 1.44%
63 | CC(C)(C)OC(=O)Nc1cccc(-c2csc(NC(=N)N)n2)c1 | 0.85% | 0.42% | -0.52%
64 | COc1ccc(NC(=O)Nc2ccc(C)c(-c3ccc(C(=O)Nc4ccncc4)cc3)c2)cc1 | 1.53% | 1.45% | 0.71%
65 | CCn1ccc2c(N3CCCCS3(=O)=O)cc(C(=O)N[C@@H](Cc3ccccc3)[C@H](O)CNC(C)(C)CCCC(C)C)cc21 | 2.17% | 1.95% | 5.14%
66 | CC(C)c1ccc(-c2nc3cc(Cl)cnc3[nH]2)cc1 | 3.03% | 3.85% | 4.06%
67 | CC(=O)c1ccccc1OCCSc1nnc(Cc2cccs2)n1C1CCCCC1 | 1.7% | 2.09% | 1.75%
68 | CC(CN1CCN(C)CC1)C(=O)Nc1ccc(-c2csc(-c3nc4ccccc4[nH]3)c2)cc1 (stereo not given) | 4.03% | 5.18% | 5.51%
69 | CCN(CC)CCCNc1cc[n+]([O-])c2cc3ccccc3cc12 | -0.82% | -2.45% | -1.63%
70 | CN(CCCCCN1CCC(NC(=O)Nc2ccc(C(F)(F)F)cc2)C1)C(=O)/C=C/c1ccc(Cl)c(Cl)c1 (stereo not given) | 3.11% | 2.11% | 2.97%
71 | COc1cccc(CCc2cccc(CNC(C)=O)c2)c1 | 5.81% | 4.65% | 5.68%
72 | CC(=O)N1c2ccccc2C(C)=CC1(C)C | -0.17% | -0.45% | -1.02%
73 | Cc1[nH]n(-c2cccc(Cl)c2)c(=O)c1-c1ccc(Cl)cc1 | -3.78% | -2.18% | -2.07%
74 | CCC1(C)CC(CCNCc2ccccc2O)(c2ccccc2OC)CCO1 (stereo not given) | 0.62% | -0.31% | 0.88%
75 | O=C(/C=C/c1ccc(Cl)c(Cl)c1)N1CCC(CCCN2CCC(c3c[nH]c4ccccc34)CC2)CC1 | 70.7% | 51.2% | -0.32%
